# Pf apPOL block: Pf-apPOL DNA polymerase inhibition; Recombinant Pf-apPOL, molecular beacon fluorescence, 1.5 h; inhibition, % at 10 µM; hit rate 0.25% among 210,000
# mHTT-CaM PPI inh: mHTT-calmodulin interaction abrogation. AID 1671202. inhibition, % at 15 µM. P42858. AlphaScreen His-mHTT/GST-CaM binding, luminescence. hit rate 3.6% among 190,000;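 further: 0% = both proteins with DMSO and 100% = one protein alone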
# Target sequence (P42858 whole entry, looked up, stated change not applied): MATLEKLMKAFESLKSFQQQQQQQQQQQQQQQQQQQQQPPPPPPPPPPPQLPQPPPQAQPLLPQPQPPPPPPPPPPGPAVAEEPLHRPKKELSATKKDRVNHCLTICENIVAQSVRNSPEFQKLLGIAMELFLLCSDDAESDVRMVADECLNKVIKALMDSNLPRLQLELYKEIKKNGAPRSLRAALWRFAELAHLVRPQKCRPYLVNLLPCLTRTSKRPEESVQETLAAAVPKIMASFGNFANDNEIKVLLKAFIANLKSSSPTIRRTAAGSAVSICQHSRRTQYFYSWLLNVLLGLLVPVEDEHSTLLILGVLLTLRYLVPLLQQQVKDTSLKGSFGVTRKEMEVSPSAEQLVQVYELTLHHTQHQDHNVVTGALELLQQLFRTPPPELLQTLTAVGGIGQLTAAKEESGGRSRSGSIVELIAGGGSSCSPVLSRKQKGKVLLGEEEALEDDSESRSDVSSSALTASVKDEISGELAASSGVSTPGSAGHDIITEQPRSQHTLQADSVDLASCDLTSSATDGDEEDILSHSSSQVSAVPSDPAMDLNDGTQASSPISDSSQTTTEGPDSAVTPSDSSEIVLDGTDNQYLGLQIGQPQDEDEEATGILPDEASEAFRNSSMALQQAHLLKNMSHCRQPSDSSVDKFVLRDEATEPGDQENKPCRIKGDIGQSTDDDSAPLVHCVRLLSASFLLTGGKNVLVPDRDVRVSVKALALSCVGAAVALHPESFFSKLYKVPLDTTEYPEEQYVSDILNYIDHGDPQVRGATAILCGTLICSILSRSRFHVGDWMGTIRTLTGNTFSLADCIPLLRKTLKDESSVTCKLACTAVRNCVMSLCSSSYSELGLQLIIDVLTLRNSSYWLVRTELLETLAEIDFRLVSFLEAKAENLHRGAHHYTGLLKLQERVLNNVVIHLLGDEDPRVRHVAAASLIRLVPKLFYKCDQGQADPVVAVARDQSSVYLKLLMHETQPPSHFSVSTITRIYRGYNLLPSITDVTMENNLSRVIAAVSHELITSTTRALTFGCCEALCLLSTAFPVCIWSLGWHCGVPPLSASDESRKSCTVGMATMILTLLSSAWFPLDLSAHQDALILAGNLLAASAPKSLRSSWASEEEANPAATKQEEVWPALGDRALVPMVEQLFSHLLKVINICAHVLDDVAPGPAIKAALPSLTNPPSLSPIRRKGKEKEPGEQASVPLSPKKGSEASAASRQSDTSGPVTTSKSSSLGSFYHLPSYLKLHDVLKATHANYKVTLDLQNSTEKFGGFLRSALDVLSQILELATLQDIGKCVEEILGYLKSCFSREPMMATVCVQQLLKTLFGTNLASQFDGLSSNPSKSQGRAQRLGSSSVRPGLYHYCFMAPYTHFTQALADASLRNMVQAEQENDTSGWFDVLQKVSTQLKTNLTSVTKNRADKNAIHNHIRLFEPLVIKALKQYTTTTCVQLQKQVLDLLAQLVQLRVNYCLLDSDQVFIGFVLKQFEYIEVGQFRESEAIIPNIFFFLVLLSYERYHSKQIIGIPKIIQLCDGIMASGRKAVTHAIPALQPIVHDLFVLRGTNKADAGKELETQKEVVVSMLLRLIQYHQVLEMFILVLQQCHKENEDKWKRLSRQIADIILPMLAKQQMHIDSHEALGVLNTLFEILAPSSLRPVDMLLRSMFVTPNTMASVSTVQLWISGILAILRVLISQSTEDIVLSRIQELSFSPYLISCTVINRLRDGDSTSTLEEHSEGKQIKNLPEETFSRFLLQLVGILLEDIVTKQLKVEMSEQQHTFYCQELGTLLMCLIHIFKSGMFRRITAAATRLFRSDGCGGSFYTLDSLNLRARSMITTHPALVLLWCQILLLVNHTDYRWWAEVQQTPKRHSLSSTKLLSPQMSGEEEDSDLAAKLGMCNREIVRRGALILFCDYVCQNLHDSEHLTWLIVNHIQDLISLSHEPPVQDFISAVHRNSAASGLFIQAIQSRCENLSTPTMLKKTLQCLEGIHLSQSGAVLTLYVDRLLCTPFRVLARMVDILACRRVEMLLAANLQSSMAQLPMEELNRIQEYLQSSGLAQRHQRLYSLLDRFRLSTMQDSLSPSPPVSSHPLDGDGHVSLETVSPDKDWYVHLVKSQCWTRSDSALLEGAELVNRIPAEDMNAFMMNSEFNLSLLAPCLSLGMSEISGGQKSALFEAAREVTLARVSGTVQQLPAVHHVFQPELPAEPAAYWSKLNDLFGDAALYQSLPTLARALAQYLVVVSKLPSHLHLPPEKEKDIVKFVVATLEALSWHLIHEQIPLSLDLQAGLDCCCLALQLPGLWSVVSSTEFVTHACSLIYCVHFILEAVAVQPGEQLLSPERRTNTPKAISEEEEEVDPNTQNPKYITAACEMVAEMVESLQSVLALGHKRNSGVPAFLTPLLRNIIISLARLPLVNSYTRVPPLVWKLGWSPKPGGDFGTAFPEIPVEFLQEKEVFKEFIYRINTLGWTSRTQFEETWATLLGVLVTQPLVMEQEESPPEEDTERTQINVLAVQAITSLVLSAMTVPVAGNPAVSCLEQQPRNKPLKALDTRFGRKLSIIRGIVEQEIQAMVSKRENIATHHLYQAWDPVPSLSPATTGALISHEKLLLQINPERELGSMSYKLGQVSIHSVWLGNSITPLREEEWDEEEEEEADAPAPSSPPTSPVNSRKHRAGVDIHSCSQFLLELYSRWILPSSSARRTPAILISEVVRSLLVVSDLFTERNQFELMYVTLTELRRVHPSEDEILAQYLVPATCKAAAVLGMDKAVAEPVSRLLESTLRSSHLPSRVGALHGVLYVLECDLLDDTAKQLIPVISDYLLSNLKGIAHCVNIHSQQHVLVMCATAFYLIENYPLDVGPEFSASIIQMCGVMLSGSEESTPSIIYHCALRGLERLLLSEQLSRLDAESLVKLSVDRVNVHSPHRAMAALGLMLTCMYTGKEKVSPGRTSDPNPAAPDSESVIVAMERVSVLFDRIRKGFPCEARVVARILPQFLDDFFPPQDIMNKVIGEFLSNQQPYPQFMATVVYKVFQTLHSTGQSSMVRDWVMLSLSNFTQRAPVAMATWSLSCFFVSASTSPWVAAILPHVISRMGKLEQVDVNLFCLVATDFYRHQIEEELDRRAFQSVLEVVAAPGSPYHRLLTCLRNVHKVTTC
# The depositor's hits bear a star; . = no result given; ! = not confirmed by another sample. An excerpt weighted towards active compounds, which were near 3.5% of everything screened. No stated cut-off is given here; in the data, active means inhibition above about 50%; inactive means the rest.
SMILES,Pf apPOL block,mHTT-CaM PPI inh
CCCN1CCN(C(=O)c2ccc3[nH]c4c(c3c2)CN(C(C)=O)CC4)CC1,-5,8
CCCC(=O)N1CCCC(c2ccnc(-c3ccc(F)cc3)n2)C1 (configuration not stated),-6,2
COc1cc(C=Nc2ccccc2O)c([N+](=O)[O-])cc1OC,-6,86*
COc1ccc(C2Nc3ccccc3NC3=C2C(=O)CC(c2ccccc2)C3)cc1 (configuration not stated),-2,26
CC(C)c1ccc(S(=O)(=O)NCCC2CCN(C(=O)c3ccccc3)CC2)cc1,-1,51*
Cc1ccc(S(=O)(=O)N=C2C=CC(=NS(=O)(=O)c3ccc(C)cc3)C=C2)cc1,-2,23
O=C(NCc1ccccn1)c1cccc(-c2nc(-c3ccc(F)cc3)no2)c1,-14,4
CC(C)(C)c1[nH]nc2c1C(c1ccco1)C(C#N)=C(N)O2 (configuration not stated),-1,1
COc1c(-c2cc(C(F)(F)C(F)F)[nH]n2)c(O)c(OC)c2occc12,-3,21
Cc1ccc(C2=N/C(=C/c3cc4c(cc3Cl)OCO4)C(=O)O2)cc1,8,-2
COc1ccc(O)c(C2=Nc3ccccc3N=C(c3cccc([N+](=O)[O-])c3)C2)c1,-2,57*
O=C(O)c1n[nH]nc1C(=O)O,.,63*
Cc1ccc(-n2ncc3c2ncn2nc(COc4ccccc4C)nc32)cc1,-12,3
CCCCCc1cc(=O)oc2c(C(CCN3CCCC3)c3ccc4c(c3)OCO4)c(OC)cc(OC)c12 (configuration not stated),-25,100*
COc1ccc(NC(=O)CSc2nc3nc(C)c(Cc4ccccc4C)c(C)n3n2)cc1OC,-8,55*
Cc1ccc2cccc(SCC(=O)Nc3ccc(F)cc3)c2n1,-14,-1
O=C(CN1CCC2(CC1)N=C(c1ccc(F)cc1)C(=O)N2)Nc1ccc(F)cc1,-17,4
COc1ccc(C2CC(c3cccc(Br)c3)Nc3ncnn32)cc1OC (configuration not stated),1,39
CCCCC(=O)NC(c1cccc([N+](=O)[O-])c1)c1ccc2cccnc2c1O (configuration not stated),-7,100*
COc1ccc(NCc2ccc(SC)cc2)cc1OC,0,80*
COc1ccc(OC)c(NS(=O)(=O)c2ccc3[nH]c4c(c3c2)CCCC4)c1,-1,71*
CCOc1ccc(N=c2scc(-c3ccc(S(=O)(=O)N4CCCC4)cc3)n2CC)cc1,-3,4
COc1ccc(OCC(=O)N2CCc3c(c(C(=O)NCc4ccccc4)nn3C)C2)cc1,-12,-1
Clc1ccc(CSc2nccc(-c3csc(-c4ccccc4)n3)n2)cc1,0,.
CCn1ccc2sc(C)c(C(=O)NCc3cccc(F)c3)c2c1=O,6,20
SMILES,Pf apPOL block,mHTT-CaM PPI inh
CC(C=NOC(=O)c1c(F)cccc1F)=NNc1c(Cl)cc(Cl)cc1Cl,-4,.
CC1=C(C(N)=O)C(c2ccco2)C(C#N)=C(SCC(=O)Nc2cccc(Cl)c2C)N1 (configuration not stated),0,27
O=C(c1ccccn1)N1CCC(n2nc(-c3ccsc3)ccc2=O)CC1,-6,32
NS(=O)(=O)c1ccc(CCNC(=O)Cc2cc(-c3cc4ccccc4o3)on2)cc1,1,20
COc1cc(/C=C2/C(=O)ON=C2C)ccc1OCCc1ccccc1,0,20
Cc1ccccc1CSCc1ccc(C(=O)O)o1,-6,5
O=C1Nc2ccc(F)cc2/C1=C/c1ccccc1F,-7,21
Cc1ccc([C@H]2C[C@@H](O)[C@H](n3cc(C4CC4)nn3)CN2Cc2cccs2)cc1,-1,-4
O=C(C[C@H]1C(=O)N(c2ccc(Br)cc2)C[C@@H]1Cc1ccccc1)Nc1ccccc1,-5,51*
COc1ccc(CNc2cccc(N(C)C)c2)cc1,-3,96*
O=C(Cn1nc(-c2ccc(Cl)cc2)c2ccccc2c1=O)Nc1ccc(Cl)cc1,12,9
O=C(CSc1nnc(-c2ccco2)c(-c2ccco2)n1)Nc1ccc2c(c1)OCO2,-3,75*
N#Cc1cccc(CN2CCCC(c3nncn3-c3ccccc3)C2)c1 (configuration not stated),-2,2
Cn1ccnc1SCc1cc(=O)c(OC(=O)C2(c3ccc(Cl)cc3)CCCC2)co1,1,88*
O=[N+]([O-])c1cc2c(cc1C=Nc1ccccc1)OCO2,-1,78*
Cc1oc(C2CCN(C(=O)c3ccc(F)cc3F)CC2)nc1C(=O)N1CCCCC1,-3,3
CCCS(=O)(=O)N1CCC(c2cnn(-c3cccc(C)c3)c2)CC1,-7,-17
Clc1ccc(Cn2cnc(Cl)c2Cl)cc1Cl,-6,73*
O=C(c1ccccn1)N1CCCC(c2nnc(-c3ccccc3)o2)C1 (configuration not stated),-3,-2
O=C(O)c1cc(Cl)c(Cl)cc1C(=O)Nc1cccnc1,55*,-5
CCN(CC)C(=O)Cn1cnc2sc(C(=O)Nc3c(F)cccc3F)c(C)c2c1=O,-1,4
CC1=C(C#N)C(=O)N(CCO)C(=O)/C1=C\c1ccc(-c2cc(Cl)ccc2Cl)o1,-3,37
COc1cccc(CNC(=O)c2nnn(-c3cccc(C(F)(F)F)c3)c2N)c1,6,-3
COc1ccc([C@H]2C[C@H](n3cc(-c4ccc(F)cc4)nn3)[C@@H](O)CN2Cc2cccs2)cc1,-3,63*
